Out of some 420,000 compounds screened, about 64,000 (15%) were called active. About 27% were inconclusive and are not listed. The call rests on the fitted dose curve; in most records, active means well fitted inhibition curve with a large enough effect; inconclusive means small, poorly fitted or top-dose-only effect; inactive means flat fitted curve, though single readings scatter. A selection follows. Entries that show only a call come without a potency.
Assay: qHTS for Inhibitors of human tyrosyl-DNA phosphodiesterase 1 (TDP1): qHTS in cells in absence of CPT; further: nearly all actives have a fitted effect of over 55% in size
Settings: DT40 Tdp1-/- hTDP1 cells, no CPT, ATP luminescence, 48 h; activity change, negative = growth inhibition: at 46.2 µM (top of the series)
Method in brief: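 Chicken DT40 Tdp1-/- cells complemented with human TDP1, screened without camptothecin (DMSO vehicle only), 400 cells/well. Compounds pin-transferred, cells incubated at 37 °C for at least 48 hr. Growth read as ATP-dependent luminescence (CellTiter-Glo, 30 min at RT).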
Potency means the concentration at half of the fitted maximal effect.

| Compound | Potency |
| --- | --- |
| Cc1ccc(C(=O)CSc2nnc(Cn3nnc4ccccc43)n2C)cc1 | inactive |
| CCc1nccn1S(=O)(=O)c1cccc([N+](=O)[O-])c1 | inactive |
| COc1ccccc1N1CCN(C(CNC(=O)C(=O)NCc2ccc(C)cc2)c2cccnc2)CC1 (centres undefined) | 2.06 µM (active) |
| COc1ccc(N)cc1NC(=O)CN1CCOCC1 | inactive |
| CCc1ccc(Oc2coc3cc(O)ccc3c2=O)cc1 | inactive |
| COc1ccc(CN2CN(C(C)C)CSC2=S)cc1 | 3.26 µM (active) |
| C=CCNC(=O)CCCOc1cccc(C)c1 | inactive |
| Cc1cc(C)c2c(c1)cc(C)c1nnc(SCC(=O)Nc3cc(C)on3)n12 | 11.6 µM (active) |
| COc1ccccc1C1/C(=C(/O)c2ccc(OC(C)C)cc2)C(=O)C(=O)N1c1cc(C)on1 (centres undefined) | inactive |
| COc1cc(NS(=O)(=O)c2ccc(NC(=S)NC(=O)c3ccc(Br)cc3)cc2)ncn1 | inactive |
| C[N+](C)(C)CCNC(=O)c1c[nH]c2ccccc12 | inactive |
| CCOC(=O)/C=C/CN(C(=O)OC(C)(C)C)S(=O)(=O)N1CC=CC1 | inactive |
| CCCNS(=O)(=O)c1ccc(CCC(=O)NCc2cccnc2)cc1 | inactive |
| CCOc1ccccc1Nc1ccc2nonc2c1[N+](=O)[O-] | inactive |
| Fc1ccc2cnc(-c3ccccc3)cc2c1 | inactive |
| CCCCSc1nnc(-c2ccc(NC(=O)CC)cc2)n1C | inactive |
| O=C(CC1Oc2ccccc2NC1=O)NCc1ccc(F)cc1 (centres undefined) | inactive |
| CSc1nsc(NC(=O)Nc2ccccc2)n1 | 20.6 µM (active) |
| Fc1ccc(CN2CCc3nc(Nc4ccccc4)ncc3C2)cc1F | 20.6 µM (active) |
| Cc1ccc(S(=O)(=O)CCC(=O)OCC(=O)NCCc2ccc(S(N)(=O)=O)cc2)cc1 | inactive |
| O=C(C1CC(=O)N(C2CCCCC2)C1)N1CCN(c2ccccc2)CC1 (centres undefined) | inactive |
| Cc1cccc(N2CCN(C(=O)c3cccc(S(=O)(=O)N4CCc5ccccc5C4)c3)CC2C)c1 (centres undefined) | 7.31 µM (active) |

| Compound | Potency |
| --- | --- |
| Cn1c(=O)c2c(nc(N/N=C/c3cccs3)n2Cc2ccc(Br)cc2)n(C)c1=O | 23.1 µM (active) |
| COC(=O)C1=C(C)NC(=O)NC1/C=C/c1ccccc1 (centres undefined) | inactive |
| O=C(CCl)Nc1cccc(CP(=O)(c2ccccc2)c2ccccc2)c1 | 2.59 µM (active) |
| COc1ccc([N+](=O)[O-])cc1NC(=O)c1ccc(N(Cc2ccccc2C)S(C)(=O)=O)cc1 | inactive |
| Cn1c(=O)c(Sc2ccc(Cl)cc2)c(O)c2ccccc21 | inactive |
| COc1cc(N2C(=O)CSC2=S)cc(OC)c1OC | inactive |
| CCN(CC(=O)Nc1ccc(OC)cc1)C(=O)CSCc1ccc(C)cc1 | inactive |
| Cc1ccc(Cl)cc1NC(=O)C(C)n1nnc2sc(-c3ccccc3)cc2c1=O (centres undefined) | inactive |
| CCC(=O)Nc1ccc(-c2ccc(N3CCCCC3)nn2)cc1 | inactive |
| CCc1ccnc(NS(=O)(=O)c2ccc3c(c2)OCCO3)c1 | inactive |
| Cc1c(Cl)cccc1NC(=S)N(Cc1ccccc1)Cc1cccnc1 | inactive |
| COc1ccc(N2C(=O)CN=C2Nc2cccc(C)c2C)cc1OC | inactive |
| Cc1ccc(S(=O)(=O)NCC(C)NS(C)(=O)=O)cc1 (centres undefined) | inactive |
| Cc1cc[n+](C2CCCCC2)cc1 | 15.8 µM (active) |
| CN(C)C(=O)c1ccc(NC(=O)c2ccccc2-c2ccccc2)cc1 | inactive |
| O=C(CCNC(=O)c1ccc([N+](=O)[O-])cc1)Nc1ccccc1N1CCOCC1 | inactive |
| COCCNC(=O)c1ccc(S(=O)(=O)c2ccc(Cl)cc2)c(NC(C)=O)c1 | inactive |
| N#Cc1ccccc1NC(=O)c1cccc(COc2ccc(Cl)cc2Cl)c1 | inactive |
| Cc1ccc(F)cc1S(=O)(=O)Nc1cccc(C(=O)N2CCCC(C(N)=O)C2)c1 (centres undefined) | inactive |
| C=CCC(CC=C)(C(N)=O)c1ccccc1 | inactive |
| CC(C)Sc1ncnc2c1cnn2-c1ccccc1 | inactive |
| Cc1cc(OCCCC(=O)NCCN2C(=O)S/C(=C\c3cccnc3)C2=O)ccc1Cl | 4.61 µM (active) |

| Compound | Potency |
| --- | --- |
| COc1cc(/C=C2\SC(=S)N(Nc3ncc(C(F)(F)F)cc3Cl)C2=O)cc(OC)c1OC | inactive |
| CCCNC(=O)C1(C)CCCN(C(=O)c2cccc(OC(C)=O)c2C)C1 (centres undefined) | inactive |
| Cc1ccc(/C=N/NC(=O)C(NC(=O)c2ccccc2)c2n[nH]c(=O)c3ccccc23)cc1 (centres undefined) | inactive |
| COCC(C)NC(=O)c1ccc(Cl)c(Cl)c1 (centres undefined) | inactive |
| CCCc1cc(=O)oc2c(C)c(OCC(=O)NCc3ccccn3)ccc12 | inactive |
| CC(=O)Nc1cc(-c2ccc(N3CCN(C)CC3)cc2)cn2c(-c3ccc(F)cc3)cnc12 | 4.61 µM (active) |
| COc1ccc(CCNC(=O)CCc2ccccc2O)cc1OC | inactive |
| COc1ccc2c(CC(=O)OCC(=O)NC(N)=O)coc2c1 | inactive |
| CCC(C(=O)OC)n1cnc2c(oc3ccccc32)c1=O (centres undefined) | inactive |
| CCOC(=O)[C@H]1[C@H]2COc3ccc(Br)cc3[C@@H]2N2C(=O)CN(C)C(=O)[C@@]12C | inactive |
| CCOC(=O)CNC(=O)CSc1ncccc1-c1nc2ccccc2[nH]1 | inactive |
| O=C(NCCc1ccccc1)c1ccc(NC2=NC3CS(=O)(=O)CC3S2)cc1 (centres undefined) | inactive |
| O=c1n(Cc2cccc(C(F)(F)F)c2)c2ccccc2c2nc(-c3ccccc3)nn12 | 25.9 µM (active) |
| CCOC(=O)C1(C)CCCN(C(=O)c2ccc(F)c(Cl)c2)C1 (centres undefined) | 20.6 µM (active) |
| O=C(NCc1ccccn1)c1cc(Br)ccc1Cl | inactive |
| COc1ccc(Nc2cc(C(=O)NCCCN(C)c3ccccc3)c3ccccc3n2)c(OC)c1 | 11.6 µM (active) |
| COc1ccc(-c2cc(NC=O)c3ncc(-c4ccccc4)n3c2)cc1OC | 8.2 µM (active) |
| Cc1ccc(S(=O)(=O)N2C[C@@H]3CCCC[C@@H]3[C@@H](C)[C@H]2c2cn(Cc3ccccc3)c3ccc(F)cc23)cc1 | 6.51 µM (active) |
| O=C(Nc1ccc2c(c1)CCC2)c1ccc(Br)s1 | inactive |
| COCCCn1c(SCC(=O)Nc2oc(C)c3c(C)n[nH]c(=O)c23)nc2sc3c(c2c1=O)CCC3 | inactive |
| C[N+]1(CC(O)COc2ccccc2)CCN(C(=O)c2ccc([N+](=O)[O-])cc2)CC1 (centres undefined) | inactive |
| C=CCOc1ccc(/C=C/C(=O)OCC(=O)NCC2CCCO2)cc1 (centres undefined) | inactive |

| Compound | Potency |
| --- | --- |
| O=C(CSc1nnc(-c2cccnc2)n1CCc1ccccc1)NCc1ccccc1 | inactive |
| CCC(C)N(C)C1CCN(C(=S)Nc2ccc(OC)cc2)CC1 (centres undefined) | inactive |
| Cc1ccc(S(=O)(=O)c2nc(-c3cccs3)oc2N2CCCCC2)cc1 | 23.1 µM (active) |
| CSc1nc(-c2ccc(F)cc2)nc2c1Cc1c(CO)cnc(C)c1O2 | inactive |
| CCOc1ccc(C(C)NC(=O)CN2C(=O)NC3(CCCCC3)C2=O)cc1OCC (centres undefined) | inactive |
| O=C(CCc1ccccc1)Nc1nn[nH]n1 | inactive |
| O=C(Cc1c[nH]c2ccccc12)N/N=C/c1cccc(F)c1 | 3.66 µM (active) |
| CCCCC(=O)Nc1nnc(S(=O)(=O)N(C)Cc2ccco2)s1 | inactive |
| COC(=O)c1ccc2nc(-c3ccc(Cl)cc3)c(Cc3cccc(F)c3)n2c1 | 23.1 µM (active) |
| C/C=C/C=C/C(=O)O | inactive |
| CCNC(=O)CC1C(=O)N(c2ccc(F)cc2)C(=O)N1Cc1ccc(C)cc1 (centres undefined) | inactive |
| O=S(=O)(NCC1CCCO1)c1cnc(Cl)c(Cl)c1 (centres undefined) | inactive |
| Cc1cc(Nc2cccc(F)c2)n2ncnc2n1 | inactive |
| Cn1ncc2c(N3CCCCC3)nc(NCCCO)nc21 | inactive |
| Cc1cccc(C(=O)OCC(=O)Nc2sc3c(c2C#N)CCC3)c1 | inactive |
| Cc1ccc(N2CCN(c3ccc(C)cc3)C2c2ccccn2)cc1 | inactive |
| CCN(CC)c1ccc2cc(C(=O)O)c(=O)oc2c1 | inactive |
| O=C(CSCc1ccccc1Cl)NNC(=O)c1ccccc1 | inactive |
| O=C(Nn1cnnc1)c1ccc([N+](=O)[O-])cc1 | inactive |
| CC1C(C)N(C(=O)CCl)c2ccccc2N1C(=O)CCl (centres undefined) | 0.58 µM (active) |
| C=CCc1c(C)nc2cc(-c3ccccc3)[nH]n2c1=O | inactive |
| CC1(C(=O)NS(=O)(=O)c2ccccc2)CCN1C(=O)Cc1ccc(-c2ccccc2)cc1 (centres undefined) | inactive |

| Compound | Potency |
| --- | --- |
| CC(C)c1nc(CNC(=O)CC2C(=O)NCCN2Cc2cccc(F)c2F)cs1 (centres undefined) | inactive |
| Cc1n[nH]c(=O)n1-c1ccc(Oc2ccccc2)cc1 | inactive |
| C=CCn1c(SCC(=O)NC23CC4CC(CC(C4)C2)C3)nc(O)cc1=O | inactive |
| O=C(CN1CCSCC1)N/N=C/c1ccc(F)cc1 | inactive |
| CCCCNC(=O)CCn1c(=S)[nH]c2cc3c(cc2c1=O)OCO3 | inactive |
| Cc1nnc(SCC(=O)N(C(C)C)C(C)C)nc1C | inactive |
| CSc1ccccc1OCc1cc(C(=O)N(C)CCc2c(C)n[nH]c2C)no1 | inactive |
| CCOC(=O)c1c(NC(=O)CNC2CCCc3ccccc32)sc(C(N)=O)c1C (centres undefined) | 16.4 µM (active) |
| CCNC(=O)C1(C)CCCN(C(=O)c2c(C)noc2C)C1 (centres undefined) | inactive |
| Cn1c2c(c(=O)n(C)c1=O)C(c1cccc(F)c1)C(C#N)=C(N)O2 (centres undefined) | inactive |
| C=CCNC(=O)c1csc(-c2ccccc2)n1 | inactive |
| COc1ccc(CCN2C(=O)C3CC=C(C)CC3C2=O)cc1OC (centres undefined) | inactive |
| Cn1ncc(Br)c1C(=O)NC1CCCC1 | inactive |
| Cc1cccc(NC(=O)c2ccc(S(=O)(=O)N(C)c3ccccc3)cc2)n1 | 20.6 µM (active) |
| COC(=O)CN(c1cccc(C(C)=O)c1)S(C)(=O)=O | inactive |
| CCC(=O)N1CCC(C)(C(=O)Nc2cc(OC)c(OC)c(OC)c2)C1 (centres undefined) | inactive |
| O=S(=O)(NC(=S)Nc1ccccc1)c1ccc(F)cc1 | inactive |
| CCCCCC(=O)N1CCN(S(=O)(=O)c2ccc3c(c2)OCCCO3)CC1 | inactive |
| COc1cc(OC)cc(-c2nc3nc(C)c(CCC(=O)Nc4ccc(C)cc4)c(C)n3n2)c1 | inactive |
| Cc1ccc(N2CC(C(=O)N3CCC4(CC3)CC(=O)c3ccccc3O4)CC2=O)cc1C (centres undefined) | 14.6 µM (active) |
| CCCCn1c(SCC(=O)N2CCC(C(=O)OCC)CC2)nc2cc(S(N)(=O)=O)ccc21 | inactive |

— PubChem BioAssay AID686978 (National Center for Advancing Translational Sciences (NCATS), 2013)
